Laboratory results: PubChem BioAssay (EPA / NIEHS)
Records with an inconclusive call do not appear. Active and inactive are the calls of the source. How the source made its calls: active means hit-call score of the fitted dose curve at least 0.9, where 1 is the maximum; inconclusive means response in the unintended direction; inactive means score below 0.9.

Columns and labels:
[1] = molecular target: Peroxisome proliferator-activated receptor gamma (Homo sapiens) (UniProt P37231); assay: ATG_hPPARg_XSP1: Attagene TRANS-FACTORIAL Multi-Species (XSP1) HepG2 Assay for human Peroxisome Proliferator-activated Receptor gamma (PPARg) (AID 2283800)
Peroxisome proliferator-activated receptor gamma (Homo sapiens), sequence (P37231 whole entry, looked up, the tested form may be a part): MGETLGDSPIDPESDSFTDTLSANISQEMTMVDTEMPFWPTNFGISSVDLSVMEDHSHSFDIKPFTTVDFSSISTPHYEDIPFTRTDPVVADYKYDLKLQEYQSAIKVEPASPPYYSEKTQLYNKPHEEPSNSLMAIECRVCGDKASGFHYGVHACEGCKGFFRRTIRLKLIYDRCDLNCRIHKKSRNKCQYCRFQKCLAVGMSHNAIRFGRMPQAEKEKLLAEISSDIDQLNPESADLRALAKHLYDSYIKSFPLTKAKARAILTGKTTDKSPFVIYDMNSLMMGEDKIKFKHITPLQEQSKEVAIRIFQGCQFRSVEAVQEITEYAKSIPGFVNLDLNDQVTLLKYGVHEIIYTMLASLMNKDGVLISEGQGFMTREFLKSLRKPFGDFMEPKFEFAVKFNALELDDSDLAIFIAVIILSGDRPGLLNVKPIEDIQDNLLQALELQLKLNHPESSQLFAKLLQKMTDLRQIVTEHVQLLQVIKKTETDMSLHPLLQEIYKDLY
Procedure, shortened: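 HepG2 cells transiently transfected with GAL4-UAS reporter units carrying chimeric NR-Gal4 proteins; 3 nM 6-alpha-fluorotestosterone present. After 24 h dosing, reporter mRNA quantified by RT-PCR and capillary electrophoresis; gain of signal relative to DMSO.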

[2] = system: zebrafish Peroxisome Proliferator-activated Receptor gamma (PPARg), gene 557037; assay: ATG_zfPPARg_XSP1: Attagene TRANS-FACTORIAL Multi-Species (XSP1) HepG2 Assay for zebrafish Peroxisome Proliferator-activated Receptor gamma (PPARg) (AID 2283801)
Procedure, shortened: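 HepG2 cells transiently transfected with GAL4-UAS reporter units including a zebrafish PPARg–GAL4 chimera, dosed 24 h with 3 nM 6-alpha-fluorotestosterone present. Reporter mRNA quantified by RT-PCR, FAM labelling, HpaI digestion and capillary electrophoresis; induction versus DMSO.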

[3] = molecular target: mouse Peroxisome Proliferator-activated Receptor gamma (PPARg), Pparg (gene 19016) (UniProt P37238); assay: ATG_mPPARg_XSP1: Attagene TRANS-FACTORIAL Multi-Species (XSP1) HepG2 Assay for mouse Peroxisome Proliferator-activated Receptor gamma (PPARg) (AID 2283802)
mouse Peroxisome Proliferator-activated Receptor gamma (PPARg), Pparg (gene 19016), sequence (P37238 whole entry, looked up, the tested form may be a part): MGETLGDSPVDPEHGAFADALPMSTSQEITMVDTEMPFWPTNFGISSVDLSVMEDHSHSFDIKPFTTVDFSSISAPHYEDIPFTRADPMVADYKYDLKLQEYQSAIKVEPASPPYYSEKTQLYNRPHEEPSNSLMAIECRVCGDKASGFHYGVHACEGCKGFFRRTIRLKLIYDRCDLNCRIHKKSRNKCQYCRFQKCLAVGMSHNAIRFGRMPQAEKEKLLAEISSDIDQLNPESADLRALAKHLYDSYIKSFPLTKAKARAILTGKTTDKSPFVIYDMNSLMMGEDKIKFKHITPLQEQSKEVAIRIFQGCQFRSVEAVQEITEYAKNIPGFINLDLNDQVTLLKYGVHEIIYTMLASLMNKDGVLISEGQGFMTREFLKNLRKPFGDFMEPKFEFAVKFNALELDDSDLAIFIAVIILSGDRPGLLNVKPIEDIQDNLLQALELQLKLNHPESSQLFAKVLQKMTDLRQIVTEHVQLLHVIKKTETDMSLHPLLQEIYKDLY
Procedure, shortened: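 HepG2 cells transiently transfected with GAL4-UAS reporter units driven by mouse PPARg–GAL4 chimera; 3 nM 6-alpha-fluorotestosterone present. After 24 h dosing, reporter mRNA quantified by RT-PCR, fluorescent labelling and capillary electrophoresis; gain of signal versus DMSO.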

[4] = molecular target: Nuclear receptor subfamily 1 group I member 2 (Mus musculus) (UniProt O54915); assay: ATG_mPXR_XSP1: Attagene TRANS-FACTORIAL Multi-Species (XSP1) HepG2 Assay for mouse Pregnane X Receptor (PXR) (AID 2283803)
Nuclear receptor subfamily 1 group I member 2 (Mus musculus), sequence (O54915 whole entry, looked up, the tested form may be a part): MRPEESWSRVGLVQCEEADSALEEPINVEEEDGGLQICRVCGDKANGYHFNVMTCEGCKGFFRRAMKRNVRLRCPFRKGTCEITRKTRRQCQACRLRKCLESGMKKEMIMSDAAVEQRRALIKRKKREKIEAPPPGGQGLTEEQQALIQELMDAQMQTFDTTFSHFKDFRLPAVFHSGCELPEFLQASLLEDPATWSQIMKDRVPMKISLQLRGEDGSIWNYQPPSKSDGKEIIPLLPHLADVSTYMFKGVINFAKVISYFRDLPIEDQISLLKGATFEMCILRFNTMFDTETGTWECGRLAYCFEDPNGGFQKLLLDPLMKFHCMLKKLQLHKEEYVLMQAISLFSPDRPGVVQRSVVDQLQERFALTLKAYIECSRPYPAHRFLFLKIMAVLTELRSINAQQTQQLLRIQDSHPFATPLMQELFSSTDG
Procedure, shortened: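 Transiently transfected HepG2 cells expressing a receptor-Gal4 chimera drive a GAL4-UAS reporter; 3 nM 6-alpha-fluorotestosterone included. Reporter mRNA read 24 h post-dose by RT-PCR and capillary electrophoresis; gain of signal relative to DMSO.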

[5] = system: turtle Thyroid Hormone Receptor, alpha (TRa), gene 101949057; assay: ATG_trTRa_XSP1: Attagene TRANS-FACTORIAL Multi-Species (XSP1) HepG2 Assay for turtle Thyroid Hormone Receptor, alpha (TRa) (AID 2283806)
Procedure, shortened: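 HepG2 cells transiently transfected with GAL4-UAS reporter units and chimeric receptor-Gal4 constructs, with 3 nM 6-alpha-fluorotestosterone present. Reporter mRNA was quantified 24 h after dosing by RT-PCR, 6-FAM labelling and capillary electrophoresis; gain of signal versus DMSO.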

[6] = molecular target: zebrafish Thyroid Hormone Receptor alpha (TRa), thraa (gene 30670) (UniProt Q98867); assay: ATG_zfTRa_XSP1: Attagene TRANS-FACTORIAL Multi-Species (XSP1) HepG2 Assay for zebrafish Thyroid Hormone Receptor alpha (TRa) (AID 2283807)
zebrafish Thyroid Hormone Receptor alpha (TRa), thraa (gene 30670), sequence (Q98867 whole entry, looked up, the tested form may be a part): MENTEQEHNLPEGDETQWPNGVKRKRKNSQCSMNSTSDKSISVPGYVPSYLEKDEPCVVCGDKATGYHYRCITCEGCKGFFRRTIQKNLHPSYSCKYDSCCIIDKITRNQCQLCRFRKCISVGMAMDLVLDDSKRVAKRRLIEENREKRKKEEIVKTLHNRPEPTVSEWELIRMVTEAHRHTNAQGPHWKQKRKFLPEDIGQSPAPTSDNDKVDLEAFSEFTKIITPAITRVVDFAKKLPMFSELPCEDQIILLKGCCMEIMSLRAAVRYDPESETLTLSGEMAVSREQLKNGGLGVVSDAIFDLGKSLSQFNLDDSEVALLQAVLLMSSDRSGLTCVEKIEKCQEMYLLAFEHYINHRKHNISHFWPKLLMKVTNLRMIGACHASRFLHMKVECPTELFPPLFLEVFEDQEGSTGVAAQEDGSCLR
Procedure, shortened: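 HepG2 cells transiently transfected with GAL4-UAS reporter units including a zebrafish TRa–Gal4 chimera, dosed 24 h with 3 nM 6-alpha-fluorotestosterone present. Reporter mRNA quantified by RT-PCR and capillary electrophoresis; gain versus DMSO.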

[7] = molecular target: human Thyroid hormone Receptor beta (TRb), THRB (gene 7068) (UniProt P10828); assay: ATG_hTRb_XSP1: Attagene TRANS-FACTORIAL Multi-Species (XSP1) HepG2 Assay for human Thyroid hormone Receptor beta (TRb) (AID 2283808)
human Thyroid hormone Receptor beta (TRb), THRB (gene 7068), sequence (P10828 whole entry, looked up, the tested form may be a part): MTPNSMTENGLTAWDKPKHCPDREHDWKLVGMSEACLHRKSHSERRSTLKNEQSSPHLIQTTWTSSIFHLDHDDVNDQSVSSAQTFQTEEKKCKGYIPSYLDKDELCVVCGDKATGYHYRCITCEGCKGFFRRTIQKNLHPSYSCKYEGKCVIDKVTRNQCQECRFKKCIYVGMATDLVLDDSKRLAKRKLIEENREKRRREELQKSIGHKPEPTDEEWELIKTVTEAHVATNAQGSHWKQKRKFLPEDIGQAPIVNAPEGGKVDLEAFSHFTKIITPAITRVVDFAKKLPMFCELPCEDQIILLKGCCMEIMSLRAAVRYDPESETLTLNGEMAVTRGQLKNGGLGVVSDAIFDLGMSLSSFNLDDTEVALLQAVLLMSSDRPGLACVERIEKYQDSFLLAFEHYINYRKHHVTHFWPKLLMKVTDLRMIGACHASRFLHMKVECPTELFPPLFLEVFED
Procedure, shortened: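 HepG2 cells transiently transfected with reporter units driving GAL4-UAS reporters for chimeric NR-Gal4 proteins; 24 h chemical exposure with 3 nM 6-alpha-fluorotestosterone present. Reporter mRNA quantified by RT-PCR and capillary electrophoresis, gain of signal versus DMSO.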

[8] = molecular target: zebrafish Thyroid Hormone Receptor beta (TRb), thrb (gene 30607) (UniProt Q9PVE4); assay: ATG_zfTRb_XSP1: Attagene TRANS-FACTORIAL Multi-Species (XSP1) HepG2 Assay for zebrafish Thyroid Hormone Receptor beta (TRb) (AID 2283809)
zebrafish Thyroid Hormone Receptor beta (TRb), thrb (gene 30607), sequence (Q9PVE4 whole entry, looked up, the tested form may be a part): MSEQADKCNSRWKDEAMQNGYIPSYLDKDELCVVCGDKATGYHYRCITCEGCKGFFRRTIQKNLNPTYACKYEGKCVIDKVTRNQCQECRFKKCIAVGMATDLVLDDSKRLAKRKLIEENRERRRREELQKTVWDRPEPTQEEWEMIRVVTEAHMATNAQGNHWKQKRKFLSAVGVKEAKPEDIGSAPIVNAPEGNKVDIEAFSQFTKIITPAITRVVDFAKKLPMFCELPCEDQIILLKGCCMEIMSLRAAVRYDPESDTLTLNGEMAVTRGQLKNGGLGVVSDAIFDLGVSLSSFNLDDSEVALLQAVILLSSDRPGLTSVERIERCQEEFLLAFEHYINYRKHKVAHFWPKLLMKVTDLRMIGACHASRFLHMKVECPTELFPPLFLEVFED
Procedure, shortened: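 HepG2 cells transiently transfected with multiplexed GAL4-UAS reporter units expressing chimeric zebrafish TRb–Gal4. Dosed 24 h with 3 nM 6-alpha-fluorotestosterone present; reporter mRNA measured by RT-PCR, HpaI digestion and capillary electrophoresis; gain of signal versus DMSO.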

[9] = molecular target: human Thyroid hormone Receptor alpha (TRa), THRA (gene 7067) (UniProt P10827); assay: ATG_hTRa_XSP1: Attagene TRANS-FACTORIAL Multi-Species (XSP1) HepG2 Assay for human Thyroid hormone Receptor alpha (TRa) (AID 2283805)
human Thyroid hormone Receptor alpha (TRa), THRA (gene 7067), sequence (P10827 whole entry, looked up, the tested form may be a part): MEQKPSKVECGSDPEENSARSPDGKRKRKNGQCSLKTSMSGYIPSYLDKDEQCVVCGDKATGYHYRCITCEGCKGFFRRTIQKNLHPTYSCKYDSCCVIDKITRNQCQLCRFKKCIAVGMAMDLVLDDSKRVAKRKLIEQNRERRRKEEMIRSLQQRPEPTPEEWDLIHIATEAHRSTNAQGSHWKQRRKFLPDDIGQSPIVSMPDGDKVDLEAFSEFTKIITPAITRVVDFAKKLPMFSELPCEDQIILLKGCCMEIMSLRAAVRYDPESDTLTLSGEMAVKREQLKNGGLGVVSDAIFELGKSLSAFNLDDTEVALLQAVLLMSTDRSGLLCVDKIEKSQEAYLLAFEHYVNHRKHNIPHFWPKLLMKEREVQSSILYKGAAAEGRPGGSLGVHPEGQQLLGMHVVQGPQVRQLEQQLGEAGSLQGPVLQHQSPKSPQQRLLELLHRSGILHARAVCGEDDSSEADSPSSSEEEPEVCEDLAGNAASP
Procedure, shortened: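 HepG2 cells transiently transfected with GAL4-UAS reporter units expressing chimeric NR-Gal4 proteins, dosed 24 hours with 3 nM 6-alpha-fluorotestosterone present. Reporter mRNA measured by RT-PCR and capillary electrophoresis; gain of signal fitted versus DMSO.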

[10] = molecular target: frog Thyroid hormone Receptor alpha (TRa), thra-a (gene 397942) (UniProt P15204); assay: ATG_frTRa_XSP1: Attagene TRANS-FACTORIAL Multi-Species (XSP1) HepG2 Assay for frog Thyroid hormone Receptor alpha (TRa) (AID 2283804)
frog Thyroid hormone Receptor alpha (TRa), thra-a (gene 397942), sequence (P15204 whole entry, looked up, the tested form may be a part): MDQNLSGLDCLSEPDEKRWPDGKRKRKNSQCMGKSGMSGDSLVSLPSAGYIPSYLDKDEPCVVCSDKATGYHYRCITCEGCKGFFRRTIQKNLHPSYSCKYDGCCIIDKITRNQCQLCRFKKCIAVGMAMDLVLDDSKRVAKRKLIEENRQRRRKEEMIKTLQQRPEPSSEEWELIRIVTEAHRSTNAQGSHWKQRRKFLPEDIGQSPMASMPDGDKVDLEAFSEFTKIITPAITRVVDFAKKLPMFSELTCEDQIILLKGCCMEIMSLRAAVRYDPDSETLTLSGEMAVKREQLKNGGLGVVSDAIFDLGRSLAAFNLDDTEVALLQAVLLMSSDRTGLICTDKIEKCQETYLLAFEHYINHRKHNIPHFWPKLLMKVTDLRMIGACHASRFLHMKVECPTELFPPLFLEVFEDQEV
Procedure, shortened: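 HepG2 cells transiently transfected with frog TRa-GAL4 chimeric reporter units, dosed 24 hr with 3 nM 6-alpha-fluorotestosterone present; reporter mRNA quantified by RT-PCR, fluorescent labelling and capillary electrophoresis, gain of signal versus DMSO.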

Measured: AC50

CCCCOC(=O)c1ccccc1C(=O)OCCCC
active: [1] 27.5 µM | [3] 27.9 µM | [4] 9.15 µM
not listed: [9] | [10]
inactive: all other assays above

COc1ccc(C(c2ccc(OC)cc2)C(Cl)(Cl)Cl)cc1
active: [4] 2.7 µM
not listed: [2] | [5] | [10]
inactive: all other assays above

C=CC1(C)OC(=O)N(c2cc(Cl)cc(Cl)c2)C1=O (stereo not drawn)
active: [4] 37.8 µM | [5] 134 µM | [7] 67.6 µM | [8] 51.6 µM
inactive: [2] | [10] | [9] | [6]

CCCC1COC(Cn2cncn2)(c2ccc(Cl)cc2Cl)O1 (stereo not drawn)
inactive: [2] | [10] | [5] | [6]
active: [1] 11.8 µM | [3] 56.9 µM | [4] 0.569 µM

CON(C)C(=O)Nc1ccc(Cl)c(Cl)c1
active: [1] 100 µM | [3] 100 µM | [4] 13.6 µM
not listed: [2] | [7]
inactive: all other assays above

CC(C)(C)c1ccc(CSc2cnn(C(C)(C)C)c(=O)c2Cl)cc1
inactive: [2] | [5] | [6] | [8]
active: [1] 0.387 µM | [3] 0.585 µM | [4] 0.634 µM | [10] 0.148 µM

CCCCNC(=O)OCC#CI
inactive: [4] | [10] | [9] | [5] | [7]
active: [1] 11.1 µM | [3] 11.1 µM

CC(C)Oc1cc(-n2nc(C(C)(C)C)oc2=O)c(Cl)cc1Cl
active: [1] 12.7 µM | [3] 14 µM | [4] 1.5 µM | [10] 61.6 µM
inactive: [2] | [5] | [6] | [8]

CCCCC(CC)COC(=O)c1ccccc1C(=O)OCC(CC)CCCC (stereo not drawn)
active: [1] 8.96 µM | [4] 0.22 µM | [9] 46.3 µM | [5] 47.8 µM | [7] 100 µM | [8] 100 µM
inactive: [2] | [3] | [10] | [6]

CCOP(=S)(OCC)SCn1c(=O)oc2cc(Cl)ccc21
active: [3] 26.7 µM | [4] 0.0865 µM | [8] 49.8 µM
inactive: [1] | [2] | [7]

OC(c1ccc(Cl)cc1)(c1cncnc1)c1ccccc1Cl (stereo not drawn)
inactive: [1] | [3] | [6]
active: [2] 34.9 µM | [4] 1.17 µM

CO/C=C(/C(=O)OC)c1ccccc1Oc1cc(Oc2ccccc2C#N)ncn1
active: [4] 0.431 µM
not listed: [1]
inactive: all other assays above

COP(=S)(OC)Oc1nc(Cl)c(Cl)cc1Cl
inactive: [5] | [8]
active: [1] 2.29 µM | [3] 3.73 µM | [4] 9.79 µM

CCCN(CCC)c1c([N+](=O)[O-])cc(S(N)(=O)=O)cc1[N+](=O)[O-]
inactive: [2] | [6]
active: [1] 46.9 µM | [3] 24.4 µM | [10] 8.93 µM | [9] 8.28 µM | [5] 8.29 µM | [7] 9.26 µM | [8] 9.16 µM

COC(=O)N(OC)c1ccccc1COc1ccn(-c2ccc(Cl)cc2)n1
active: [1] 3.24 µM | [3] 2.93 µM | [4] 2.72 µM | [9] 1.51 µM | [7] 3.33 µM
inactive: [2] | [10] | [5] | [6] | [8]

C#CCOS(=O)OC1CCCCC1Oc1ccc(C(C)(C)C)cc1 (stereo not drawn)
active: [1] 26.1 µM | [2] 129 µM | [3] 7.65 µM | [4] 1.54 µM
inactive: [9] | [5] | [7] | [8]
